# Data taken from the supplement of paper PMC8728848.
# Many of the other results were omitted from the sample, so the strongest signals are more common in it than they were.
# How the values were obtained:
# Test in all cases: glycan array binding signal (z-score within array); higher = stronger binding
# Details in all cases: glycan notation: IUPAC condensed, linker removed
# [1] = target: Fuc(a1-2)Gal(b1-3)GlcNAc6S
# Outline: (§1)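 From the Consortium for Functional Glycomics database, 3228 arrays were curated, keeping only those whose protein sequence was available. Binding is given as a within-array Z-score averaged across arrays sharing a protein sequence and across linkers. Negative Z-scores can be read as non-binding.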
# [2] = target: Fuc(a1-2)Gal(b1-3)[Fuc(a1-4)]GlcNAc(b1-2)Man(a1-3)[Fuc(a1-2)Gal(b1-3)[Fuc(a1-4)]GlcNAc(b1-2)Man(a1-6)]Man(b1-4)GlcNAc(b1-4)[Fuc(a1-6)]GlcNAc(b1-4)[Fuc(a1-6)]GlcNAc
# Outline: as §1
# Fuc(a1-2)Gal(b1-4)Glc = target: Fuc(a1-2)Gal(b1-4)Glc
# Outline: as §1
# Fuc(a1-2)Gal(b1-4)GlcNAc = target: Fuc(a1-2)Gal(b1-4)GlcNAc
# Outline: as §1
# [3] = target: Fuc(a1-2)Gal(b1-4)[Fuc(a1-3)]GlcNAc
# Outline: as §1
# [4] = target: Fuc(a1-2)Gal6S(b1-4)GlcNAc
# Outline: as §1
# [5] = target: Fuc(a1-2)[Gal(a1-3)]Gal(b1-3)GlcNAc
# Outline: as §1
# [6] = target: Fuc(a1-2)[Gal(a1-3)]Gal(b1-4)[Fuc(a1-3)]GlcNAc
# Outline: as §1
# [7] = target: Fuc(a1-2)[GalNAc(a1-3)]Gal(b1-3)GlcNAc
# Outline: as §1
# [8] = target: Fuc(a1-2)[GalNAc(a1-3)]Gal(b1-3)GlcNAc(b1-2)Man(a1-3)[Fuc(a1-2)[GalNAc(a1-3)]Gal(b1-3)GlcNAc(b1-2)Man(a1-6)]Man(b1-4)GlcNAc(b1-4)GlcNAc
# Outline: as §1
# [9] = target: Fuc(a1-2)[GalNAc(a1-3)]Gal(b1-4)Glc
# Outline: as §1
# [10] = target: Fuc(a1-2)[GalNAc(a1-3)]Gal(b1-4)GlcNAc
# Outline: as §1
# [11] = target: Fuc(a1-2)[GalNAc(a1-3)]Gal(b1-4)GlcNAc(b1-2)Man
# Outline: as §1
# [12] = target: Fuc(a1-2)[GalNAc(a1-3)]Gal(b1-4)GlcNAc(b1-2)Man(a1-3)[Fuc(a1-2)[GalNAc(a1-3)]Gal(b1-4)GlcNAc(b1-2)Man(a1-6)]Man(b1-4)GlcNAc(b1-4)GlcNAc
# Outline: as §1
# [13] = target: Fuc(a1-2)[GalNAc(a1-3)]Gal(b1-4)GlcNAc(b1-3)Gal(b1-4)GlcNAc
# Outline: as §1
# [14] = target: Fuc(a1-2)[GalNAc(a1-3)]Gal(b1-4)GlcNAc(b1-3)Gal(b1-4)GlcNAc(b1-3)Gal(b1-4)GlcNAc
# Outline: as §1
# [15] = target: Fuc(a1-3)[Gal(b1-4)]GlcNAc(b1-6)GalNAc
# Outline: as §1
# [16] = target: Gal(a1-3)Gal(b1-4)[Fuc(a1-3)]GlcNAc
# Outline: as §1
# [17] = target: Gal(b1-3)GalNAc(a1-3)[Fuc(a1-2)]Gal(b1-4)Glc
# Outline: as §1
# [18] = target: Gal(b1-3)GalNAc(a1-3)[Fuc(a1-2)]Gal(b1-4)GlcNAc
# Outline: as §1
# Gal(b1-3)GlcNAc = target: Gal(b1-3)GlcNAc
# Outline: as §1
# [19] = target: Gal(b1-3)GlcNAc(b1-2)Man(a1-3)[Gal(b1-3)GlcNAc(b1-2)Man(a1-6)]Man(b1-4)GlcNAc(b1-4)GlcNAc
# Outline: as §1
# [20] = target: Gal(b1-3)[GlcNAc(b1-6)]GalNAc
# Outline: as §1
# [21] = target: Gal(b1-3)[Neu5Ac(a2-6)]GlcNAc(b1-6)Gal(b1-4)Glc
# Outline: as §1
# [22] = target: Gal(b1-4)GalNAc(a1-3)[Fuc(a1-2)]Gal(b1-4)GlcNAc
# Outline: as §1
# Gal(b1-4)GlcNAc(b1-2)Man = target: Gal(b1-4)GlcNAc(b1-2)Man
# Outline: as §1
# [23] = target: Gal(b1-4)GlcNAc(b1-3)Gal(b1-4)GlcNAc(b1-3)Gal(b1-4)GlcNAc
# Outline: as §1
# [24] = target: Gal(b1-4)GlcNAc(b1-3)Gal(b1-4)GlcNAc(b1-3)Gal(b1-4)GlcNAc(b1-3)Gal(b1-4)GlcNAc(b1-2)[Gal(b1-4)GlcNAc(b1-3)Gal(b1-4)GlcNAc(b1-3)Gal(b1-4)GlcNAc(b1-3)Gal(b1-4)GlcNAc(b1-6)]Man(a1-6)[Gal(b1-4)GlcNAc(b1-3)Gal(b1-4)GlcNAc(b1-3)Gal(b1-4)GlcNAc(b1-3)Gal(b1-4)GlcNAc(b1-2)Man(a1-3)]Man(b1-4)GlcNAc(b1-4)[Fuc(a1-6)]GlcNAc
# Outline: as §1
# [25] = target: Gal3S(b1-4)[Fuc(a1-3)]Glc6S
# Outline: as §1
binder,measurement,setting,value
"Gal 4 (Mus musculus), P56470 (protein) MAYVPAPGYQPTYNPTLPYYQPIPGGLNVGMSVYIQGVASEHMKRFFVNFVVGQDPGSDVAFHFNPRFDGWDKVVFNTLQGGKWGSEERKRSMPFKKGAAFELVFIVLAEHYKVVVNGNPFYEYGHRLPLQMVTHLQVDGDLQLQSINFIGGQPLRPQGPPMMPPYPGPGHCHQQLNSLPTMEGPPTFNPPVPYFGRLQGGLTARRTIIIKGYVPPTGKSFAINFKVGSSGDIALHINPRMGNGTVVRNSLLNGSWGSEEKKITHNPFGPGQFFDLSIRCGLDRFKVYANGQHLFDFAHRLSAFQRVDTLEIQGDVTLSYVQI",glycan array binding signal (z-score),[1],4.25
same,glycan array binding signal (z-score),[2],-0.312
same,glycan array binding signal (z-score),Fuc(a1-2)Gal(b1-4)Glc,-0.196
same,glycan array binding signal (z-score),Fuc(a1-2)Gal(b1-4)GlcNAc,-0.232
same,glycan array binding signal (z-score),[3],-0.234
same,glycan array binding signal (z-score),[4],-0.199
same,glycan array binding signal (z-score),[5],2.26
same,glycan array binding signal (z-score),[6],-0.266
same,glycan array binding signal (z-score),[7],4.51
same,glycan array binding signal (z-score),[8],6.91
same,glycan array binding signal (z-score),[9],5.4
same,glycan array binding signal (z-score),[10],3.27
same,glycan array binding signal (z-score),[11],4.19
same,glycan array binding signal (z-score),[12],3.77
same,glycan array binding signal (z-score),[13],4.64
same,glycan array binding signal (z-score),[14],4.02
same,glycan array binding signal (z-score),[15],-0.301
same,glycan array binding signal (z-score),[16],-0.234
same,glycan array binding signal (z-score),[17],4.95
same,glycan array binding signal (z-score),[18],3.84
same,glycan array binding signal (z-score),Gal(b1-3)GlcNAc,-0.228
same,glycan array binding signal (z-score),[19],-0.181
same,glycan array binding signal (z-score),[20],-0.234
same,glycan array binding signal (z-score),[21],-0.176
same,glycan array binding signal (z-score),[22],4.23
same,glycan array binding signal (z-score),Gal(b1-4)GlcNAc(b1-2)Man,-0.289
same,glycan array binding signal (z-score),[23],-0.171
same,glycan array binding signal (z-score),[24],-0.148
same,glycan array binding signal (z-score),[25],-0.18
